Reference: PubChem BioAssay (EPA / NIEHS)
Several values for one entry are separate records, joined by “and”; a condition that tells them apart may be missing. Equal values may be shown once. The source holds several records for some structures; these can differ, active in one and inactive in another. Activity calls are given as the source filed them. How the source made its calls: active means hit-call score of the fitted dose curve at least 0.9, where 1 is the maximum; inactive means score below 0.9.

Each compound was assayed on Vascular endothelial growth factor receptor 2 (Homo sapiens) (UniProt P35968) (assay: BSK_4H_VEGFRII: BioMAP Diversity Plus: 4H Assay for Vascular endothelial growth factor receptor 2 (VEGFR2) Biomarker Activity (AID 2283031)). Details: primary human endothelial cells (HUVEC); actives raise or lower the signal.
Experimental: BSK_4H is a cell-based, multiplexed-readout assay that uses umbilical vein endothelium, a human vascular primary cell, with measurements taken at 24 hours after chemical dosing in a 96-well plate.BSK_4H_VEGFRII is an assay component measured in the BSK_4H assay. It measures VEGFRII antibody related to regulation of gene expression using ELISA technology.Data from the assay component BSK_4H_VEGFRII was analyzed into 1 assay endpoint. This assay endpoint, BSK_4H_VEGFRII, was analyzed with bidirectional fitting relative to DMSO as the negative control and baseline of activity. Using a type of binding reporter, gain or loss-of-signal activity can be used to understand changes in the signaling as they relate to the gene KDR. Furthermore, this assay endpoint can be referred to as a primary readout, because this assay has produced multiple assay endpoints where this one serves a signaling function. To generalize the intended target to other relatable targets, this assay endpoint is annotated to the kinase intended target family, where the subfamily is receptor tyrosine kinase.
The levels of cell surface (or secreted, indicated by the prefix "s") biomarker endpoints were measured by ELISA. Overt cytotoxicity to cells in confluent adherent cultures (all systems other than the BT system) was assessed by measuring total protein levels using sulforhodamine B (SRB) staining in parallel cultures at the time of biomarker measurements, indicated as SRB endpoints. For proliferation assays for adherent cell types, individual cell types are cultured at sub-confluence and relative cell numbers quantified by SRB staining at time points optimized for each system (48 h: 3C and CASM3C systems; 72 h: BT and HDF3CGF systems; 96 h: SAg system). SRB was performed by staining cells with 0.1% SRB after fixation with 10% TCA and reading wells at 560 nm.Viability and proliferation of PBMC (T cells) was quantified by Alamar Blue reduction for the SAg and BT systems. For PBMC viability (referred to as PBMC Cytotoxicity within the assay endpoint names), cells were plated (75,000/well in a 96-well plate) and then chemical samples added for 1 h before addition of activators, SEB and TSST-1 (20 ng/mL final concentration each). Cells were incubated for 90 h. Then, Alamar Blue (20 uL/well) (Invitrogen, Cat DAL1100) was added for 6 h, and the plates were read with a fluorescence microplate reader at 546/580 nm (excitation/emission). For PBMC proliferation, cells were plated and activated as above but incubated for only 16 h prior to addition of Alamar Blue. Plates were read after 6 h.

Structure (SMILES)	outcome	AC50
FC(F)(F)C(F)(F)C(F)(F)CI	inactive	
O=C(O)C(F)(OC(F)(F)C(F)(OC(F)(F)C(F)(F)C(F)(F)F)C(F)(F)F)C(F)(F)F (stereo not given)	inactive	
C=CC(F)(F)C(F)(F)C(F)(F)C(F)(F)C(F)(F)C(F)(F)C(F)(F)C(F)(F)F	inactive	
OCC(F)(F)C(F)(F)C(F)(F)F	inactive	
OCC(F)(F)C(F)(F)C(F)(F)C(F)F	inactive	
C=CC(=O)OCC(F)(F)C(F)(F)C(F)(F)C(F)(F)COC(=O)C=C	inactive	9.64 µM (active)
CO[Si](OC)(c1ccccc1)c1ccccc1	inactive	
CCCCOCCOCCOC(=O)CCCCC(=O)OCCOCCOCCCC	inactive	
O=C(O)C(F)(F)C(F)(F)F	inactive	
C=CC/C=C/C/C=C/C/C=C/C	inactive	
Nc1ccc([N+](=O)[O-])cc1O	inactive	
O=C(O)C(F)(F)C(F)(F)C(F)(F)C(F)(F)C(F)(F)C(F)(F)C(F)(F)C(F)(F)Cl	inactive	
FC(F)(Br)C(F)(F)C(F)(F)C(F)(F)C(F)(F)C(F)(F)Br	inactive	
CCCCCCC(C)OC(=O)CCCCC(=O)OC(C)CCCCCC (stereo not given)	inactive	
O=S(=O)(OCC(F)F)C(F)(F)F	inactive	
FC(F)(F)C(F)(F)CNCC(F)(F)C(F)(F)F	inactive	
O=C(O)C(F)(F)C(F)(F)C(F)(F)C(F)(F)C(F)(F)C(F)(F)C(F)(F)C(F)(F)C(F)(F)C(F)(F)C(F)(F)C(F)(F)C(F)(F)F	inactive	0.932 µM (active)
CCc1c(Br)c(Br)c(Br)c(Br)c1Br	inactive	

Structure (SMILES)	outcome	AC50
FC(F)(I)C(F)(F)C(F)(F)C(F)(F)I	inactive	18.7 µM (active) and 45.2 µM (active)
O=C(O)C(F)(F)C(F)(F)OC(F)(F)F	inactive	2.45 µM (active)
COC(=O)CCC(F)(F)C(F)(F)C(F)(F)C(F)(F)F	inactive	
O=C(Cl)C(F)(F)C(F)(F)C(F)(F)C(F)(F)C(F)(F)C(F)(F)C(F)(F)C(F)(F)F	inactive	30 µM (active)
FC(F)(F)C(F)(F)C(F)(F)C(F)(F)C(F)(F)C(F)(F)C(F)(F)Br	inactive	
OCCCC(F)(F)C(F)(F)C(F)(F)F	inactive	
NC(=O)C(F)(F)C(F)(F)C(F)(F)C(F)(F)F	inactive	
OCC(F)(F)C(F)(F)C(F)(F)C(F)(F)C(F)(F)C(F)F	inactive	
C=CC(=O)OCC(F)(F)C(F)(F)C(F)(F)C(F)(F)C(F)(F)C(F)(F)C(F)(F)F	inactive	
FC(F)(F)C(F)(F)C(F)(F)C(F)(F)CCI	inactive	
Cc1ccc(S(=O)(=O)OCC(F)(F)C(F)(F)C(F)(F)C(F)(F)C(F)(F)C(F)F)cc1	inactive	
O=C(O)C=C(C(F)(F)F)C(F)(F)F	inactive	
CCN(CC)c1ccc2c(C)cc(=O)oc2c1	inactive	
O=C(O)C(F)(F)C(F)(F)C(F)(F)C(F)(F)F	inactive	
CC(C)(C)C(=O)CC(=O)C(F)(F)C(F)(F)C(F)(F)F	inactive	
FC1CC(F)(F)C(F)(F)C1(F)F (stereo not given)	inactive	
FC(F)(F)C(F)(F)C(F)(F)C(F)(F)C(F)(F)C(F)(F)C(F)(F)I	inactive	
